# Data as given in PubChem BioAssay (Tox21).
# Records with an inconclusive call do not appear. Where a call stands in place of a potency, no number is given. Where a structure was tested more than once in an assay, its records may differ in their call. Activity calls are given as the source filed them. Calls come from the whole dose curve.
# Test: qHTS assay for small molecule agonists of the p53 signaling pathway - cell viability (AID 651633); note: nearly all actives have a fitted effect of over 30% in size
# Conditions: p53RE-bla HCT-116 viability, ATP luminescence, 16 h; series mostly up to 83.3 µM
# Procedure, shortened: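 p53RE-bla cells were treated with compound for 16 hours at 37 C. Cytotoxicity was then measured as CellTiter-Glo luminescence after 30 min at room temperature.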
# Potency is the fitted concentration of half-maximal effect.
row,Structure (SMILES),Potency
1,CCCCCC(O)/C=C/C=O (centres undefined),inactive
2,O=C(Cn1c(=O)sc2ccc(Cl)cc21)N1CCN(CCO)CC1,inactive
3,COc1ccc2c(c1)OC(C)(C)C(c1ccccc1)C2c1ccc(OCCN2CCCC2)cc1 (centres undefined),29.8 µM (active)
4,CCCCCCOc1ccc(C(=N)N(CCCC)CCCC)c2ccccc12,21.1 µM (active)
5,C[C@H](N)C(=O)N[C@@H](C)P(=O)(O)O,inactive
6,OC[C@H]1OC([S-])[C@H](O)[C@@H](O)[C@@H]1O.[Au+] (some centres undefined),inactive
7,CC[C@@H](C(=O)[C@@H](C)[C@@H](O)[C@H](C)[C@@H]1O[C@@H]([C@@H](CC)C(=O)O)CC[C@@H]1C)[C@H]1O[C@]2(C=C[C@@H](O)[C@]3(CC[C@@](C)([C@H]4CC[C@](O)(CC)[C@H](C)O4)O3)O2)[C@H](C)C[C@@H]1C,inactive
8,C=C1CC[C@H](O)CC1=C/C=C1\CCC[C@]2(C)[C@@H]([C@H](C)CCCC(C)(C)O)CC[C@@H]12,11.9 µM (active)
9,O=C(COc1ccc(Cl)cc1)OCCNC12CC3CC(CC(C3)C1)C2,inactive
10,CCOC(=O)Oc1c(OC)cc(C(=O)O[C@@H]2C[C@@H]3CN4CCc5c([nH]c6cc(OC)ccc56)[C@H]4C[C@@H]3[C@H](C(=O)OC)[C@H]2OC)cc1OC,inactive
11,Nc1nc2[nH]cc(CCc3ccc(C(=O)N[C@@H](CCC(=O)O)C(=O)O)cc3)c2c(=O)[nH]1,inactive
12,CC(CC(c1ccccc1)c1ccccc1)NC(C)(C)C (centres undefined),inactive
13,NC[C@@H]1O[C@H](O[C@H]2[C@@H](O)[C@H](O[C@@H]3[C@@H](O)[C@H](N)C[C@H](N)[C@H]3O[C@H]3O[C@H](CN)[C@@H](O)[C@H](O)[C@H]3N)O[C@@H]2CO)[C@H](N)[C@@H](O)[C@@H]1O,inactive
14,OC1OC[C@@H](O)[C@H](O)[C@@H]1O (some centres undefined),inactive
15,CCN(CC)c1ccc(C(=C2C=CC(=[N+](CC)CC)C=C2)c2ccccc2)cc1,1.68 µM (active)
16,CC(CCc1ccc(O)cc1)NCC(O)c1ccc(O)cc1 (centres undefined),inactive
17,CC(=O)Nc1c(I)c(C(=O)O)c(I)c(N(C)C(C)=O)c1I,inactive
18,C[C@]12C=CC(=O)N[C@@H]1CC[C@@H]1[C@@H]2CC[C@]2(C)[C@@H](C(=O)Nc3cc(C(F)(F)F)ccc3C(F)(F)F)CC[C@@H]12,inactive
19,CCC(Oc1ccccc1)C(=O)N[C@@H]1C(=O)N2[C@@H]1SC(C)(C)[C@@H]2C(=O)O (some centres undefined),inactive
20,COc1c(O[C@@H]2O[C@H](CO)[C@@H](O)[C@H](O)[C@H]2O)cc2c(c1OC)-c1ccc(SC)c(=O)cc1[C@@H](NC(C)=O)CC2,inactive

row,Structure (SMILES),Potency
1,CC[C@@H]1/C=C(\C)C[C@H](C)C[C@H](OC)[C@H]2O[C@@](O)(C(=O)C(=O)N3CCCC[C@H]3C(=O)O[C@H](/C(C)=C/[C@@H]3CC[C@@H](Cl)[C@H](OC)C3)[C@H](C)[C@@H](O)CC1=O)[C@H](C)C[C@@H]2OC,inactive
2,C[C@H](O)[C@H](O)[C@H]1CNc2nc(N)[nH]c(=O)c2N1,inactive
3,COc1ccc(C[C@H](N)C(=O)N[C@H]2[C@@H](O)[C@H](n3cnc4c(N(C)C)ncnc43)O[C@@H]2CO)cc1,5.96 µM (active)
4,O=C(NNCNNC(=O)c1ccncc1)c1ccncc1,inactive
5,CC(O)[C@H]1CC[C@H]2[C@@H]3CC[C@@H]4C[C@@H](O)CC[C@]4(C)[C@H]3CC[C@]12C (some centres undefined),inactive
6,CCCCc1cc2c(=O)c(C(=O)OC)c[nH]c2cc1OCc1ccccc1,inactive
7,C=C[C@]1(C)C[C@@H](OC(=O)CSCCN(CC)CC)[C@]2(C)[C@H](C)CC[C@]3(CCC(=O)[C@H]32)[C@@H](C)[C@@H]1O,inactive
8,CCCCCCCCCCCCCCCCCC(=O)OCC(C)O (centres undefined),inactive
9,CCCCC[C@H](O)/C=C/[C@@H]1[C@H]2C/C(=C/CCCC(=O)O)O[C@H]2C[C@H]1O,inactive
10,CCOC(=O)[C@@H](N)CS,inactive
11,CC1(C)S[C@@H]2[C@H](NC(=O)C(N)c3ccccc3)C(=O)N2[C@H]1C(=O)OC1OC(=O)c2ccccc21 (some centres undefined),inactive
12,CN1CCc2c(c3ccccc3n2Cc2ccccc2)C1,inactive
13,CN(C)CCOc1ccccc1Cc1ccccc1 (tested in a mixture with another compound),inactive
14,CCOC(=O)c1c[nH]c2cc(OCC(C)C)c(OCC(C)C)cc2c1=O,inactive
15,CN(CCO)CC(O)Cn1cnc2c1c(=O)n(C)c(=O)n2C (centres undefined) (tested in a mixture with another compound),inactive
16,FCOC(C(F)(F)F)C(F)(F)F,inactive
17,CCN(CC)CCOc1ccc2nc(N(C)C)sc2c1,inactive
18,COc1cc(-c2ccc(-[n+]3nc(-c4ccccc4)nn3-c3ccc([N+](=O)[O-])cc3)c(OC)c2)ccc1-[n+]1nc(-c2ccccc2)nn1-c1ccc([N+](=O)[O-])cc1,11.9 µM (active)
19,COC(=O)[C@H]1[C@H]2C[C@@H]3c4[nH]c5ccccc5c4CCN3C[C@H]2C[C@@H](OC(=O)c2cc(OC)c(OC)c(OC)c2)[C@@H]1OC,5.31 µM (active) and inactive
